From PubChem BioAssay AID2685 (National Center for Advancing Translational Sciences (NCATS), 2010)
About 2,100 (0.66%) of roughly 320,000 compounds were called active. Roughly 53% stayed inconclusive and do not appear here. Calls follow the shape of the dose curve; as a rule, active = well fitted inhibition curve with a large enough effect in the signal ratio, with a control signal flat (not every such curve was filed as active); inconclusive = small, poorly fitted or top-dose-only effect, or effect the other way, or a change in a side signal; inactive = flat fitted curve, though single readings scatter; the % refers to the signal ratio. The full list was thinned out, with actives kept by preference.

Assay: qHTS Assay for Lipid Storage Modulators in Drosophila S3 Cells;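 as to cell number change: cells counted by Cell Tracker Red CMTPX staining in the red channel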; as to lipid storage change, negative = inhibition: % is scaled to controls: 0 for no effect and ±100 for the full control effect
Conditions: BODIPY lipid droplet fluorescence, 18-24 h, cells fed with added oleic acid; cell number change: measured here: cell count max response; series mostly up to 46.1 µM
Procedure, shortened: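 Drosophila S3 cells loaded with oleic acid (400 uM, as added) and compounds at several concentrations; lipid droplets imaged by 488-nm laser-scanning cytometry, 500–530 nm intensity and object ratio to cell channel. Percent activity normalized to 20 uM Triacsin C.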
Potency is read from the fitted curve at half-maximal effect.

Row | SMILES | Potency | cell number change | lipid storage change, negative = inhibition
1 | Cc1cccc([C@@H]2[C@@H]3C(=O)N(Cc4ccccc4)C(=O)[C@@H]3[C@]3(C)C(=O)N(c4ccc(Br)cc4)C(=O)N23)c1 | 2.31 µM (active) | 17.2% | –
2 | CC(=O)Nc1ccc(S(=O)(=O)Oc2cccc(N3C(=O)C4CCCCC4C3=O)c2)cc1 (stereo not given) | inactive | 5.92% | –
3 | Cc1ccc(Cc2cnc(NC(=O)C3CCCO3)s2)cc1 (stereo not given) | 2.06 µM (active) | 15.9% | –
4 | COC(=O)c1ccc(CSc2nnc(N)s2)cc1 | inactive | 1.22% | –
5 | COc1ccc(CCN2C(=O)/C(=C\c3ccco3)SC2=S)cc1OC | inactive | -20.3% | –
6 | CCCN(CCC)Cc1c(C(=O)N/N=C/c2ccco2)nnn1-c1nonc1N | inactive | 1.25% | –
7 | Nc1nonc1-n1nnc(C(=O)N/N=C/c2cccc(Cl)c2Cl)c1CN1CCCC1 | inactive | 16.7% | –
8 | O=C(Nc1ccc(Cl)c([N+](=O)[O-])c1)c1ccco1 | inactive | -24.9% | –
9 | O=C(Nc1ncccn1)c1cccc(F)c1 | inactive | -18.7% | –
10 | CC[N+]1=C(C)C(C)(C)c2cc(C)ccc21 | 0.231 µM (active) | -16.1% | –
11 | CCCCCn1cnnc1SCC(=O)c1ccc2c(c1)OCO2 | inactive | -4.15% | –
12 | Cc1ccc(NS(=O)(=O)c2ccc3c(c2)N(C)CCO3)cc1 | inactive | 5.66% | –
13 | O=C(Nc1cccc(F)c1)NC1CCCCC1 | inactive | -7.64% | –
14 | COc1ccc(CC(=O)Nc2nc(-c3ccc(OC)c(OC)c3)cs2)cc1OC | inactive | -7.98% | –
15 | CS(=O)(=O)c1cccc(C(=O)Nc2ccc(-c3nc4ccccc4[nH]3)cc2)c1 | inactive | 86.3% | –
16 | Cc1ccc(S(=O)(=O)N(CC(=O)N2CCCCC2)c2cccc(C)c2)cc1 | inactive | -21.5% | –
17 | COc1ccc(N2CCN(CC(=O)Nc3cc(C)on3)CC2)cc1 | inactive | 7.54% | –
18 | O=C(Nc1ccc(Cl)cc1)C1C2CCC3C(CCC21)C3(Cl)Cl (stereo not given) | inactive | -4.94% | –
19 | COc1ccc(CCN(C)CC(O)COC(c2ccc(F)cc2)c2ccc(F)cc2)cc1OC (stereo not given) | inactive | -8.84% | –
20 | O=C(C1=C(O)C(=O)N(CCN2CCOCC2)C1c1ccc(F)cc1)c1cccs1 (stereo not given) | 18.4 µM (active) | -5.07% | –
21 | CCOc1ccccc1NC(=O)CCNC(=O)c1ccco1 | inactive | -5.71% | –

Row | SMILES | Potency | cell number change | lipid storage change, negative = inhibition
22 | COc1ccc(CC(=O)Nc2nc(-c3ccc(F)c(F)c3)cs2)cc1 | inactive | 17.2% | –
23 | CCN(C(=O)CSc1nnc(COc2ccccc2F)n1N)C1CCS(=O)(=O)C1 (stereo not given) | inactive | – | –
24 | O=C(COC(=O)Cn1cnc2ccccc21)NCc1ccc(F)cc1 | inactive | 21.3% | –
25 | COc1ccccc1NC(=O)c1nc(S(=O)(=O)Cc2ccccc2)ncc1Cl | inactive | -4.72% | –
26 | Cc1ccc(S(=O)(=O)Cc2ccc([N+](=O)[O-])cc2)cc1 | inactive | -6.56% | –
27 | CC(C)CNC(=O)CSc1nnc(-c2ccccn2)n1Cc1ccccc1 | inactive | -1.23% | –
28 | CC(C)N(C)Cc1nnnn1CC(=O)NCc1cc(F)cc(C(F)(F)F)c1 | inactive | -9.03% | –
29 | CCN(CC)CCn1c(=N)n(CCOc2ccccc2)c2ccccc21 | inactive | -6.28% | –
30 | C=CCn1c(=O)c(C(=O)Nc2ccccc2C)c(O)c2ccccc21 | 18.4 µM (active) | -12.3% | –
31 | Clc1ccc2c(N/N=C/c3cccnc3)ccnc2c1 | inactive | – | –
32 | N#C/C(=C\c1cccc([N+](=O)[O-])c1)c1nnc2n1CCCCC2 | 4.11 µM (active) | – | –
33 | Cc1ccc(C2=NC3(CCCC3)NC2=S)cc1 | – | 8.14% | 6.56% [at 9.22 µM] (inactive)
34 | CC(=O)C1=C(O)C(=O)N(CCc2c[nH]c3ccccc23)C1c1ccccc1 (stereo not given) | inactive | 3.29% | –
35 | CCC(C)(C)NC(=O)C(c1ccc(O)cc1)N(CCOC)C(=O)CCC(=O)Nc1nccs1 (stereo not given) | inactive | -13.3% | –
36 | Cc1cccc(NC(=O)c2ccc(NCCc3ccccc3)c([N+](=O)[O-])c2)c1 | 16.4 µM (active) | 11.4% | –
37 | Cc1ccc(-n2nc3c(=O)n(C(C)C(=O)NCCCc4ccccc4)nc(C)c3c2C)cc1 (stereo not given) | inactive | -8.4% | –
38 | CN(C)c1ccc(C(=O)/C=C/c2cccnc2)cc1 | inactive | -3.58% | –
39 | CCc1c(C)sc(NC(=O)C2CC2)c1C(=O)OC(C)C | 1.3 µM (active) | -47.8% | –
40 | COc1ccc(-c2csc3nc(C(C)(C)C)oc(=O)c23)cc1OC | inactive | 0.241% | –
41 | COc1ccc(C(=O)O)cc1S(=O)(=O)N1CCN(c2ccccn2)CC1 | 0.82 µM (active) | 2.78% | –
42 | O=C(NCc1ccc(F)cc1)c1cc2c(s1)CS(=O)(=O)C2 | inactive | -3.83% | –

Row | SMILES | Potency | cell number change | lipid storage change, negative = inhibition
43 | O=C(N/N=C/c1cccc(F)c1)c1csc2c1CCCC2 | inactive | 1.41% | –
44 | O=C(CCC(=O)c1ccc(Cl)cc1)NCc1ccccc1 | inactive | -20.1% | –
45 | O=C(NC(C(=O)c1ccccc1)n1cnccc1=O)c1ccccc1 (stereo not given) | inactive | -10.1% | –
46 | CN(Cc1ccccc1)C(=O)COC(=O)c1ccc2ccccc2n1 | inactive | 15.9% | –
47 | COc1cc(CNC2CCCCCCC2)cc(Cl)c1OCC(N)=O | inactive | 6.3% | –
48 | Cc1ccc(S(=O)(=O)N2CCN(C(=O)CN3CCc4ccccc4C3)CC2)cc1 | inactive | 21.3% | –
49 | COC(=O)c1ccc(CSc2nc3ccccc3c(=O)n2N)cc1 | inactive | -1.8% | –
50 | O=C(COc1ccccc1)NCc1ccccc1 | inactive | – | –
51 | CCOC(=O)c1cc(NC(=O)Cc2ccc(S(=O)(=O)N3CCOCC3)s2)cc(C(=O)OCC)c1 | 1.16 µM (active) | -15.4% | –
52 | CCOc1ccc(N(CC(=O)Nc2ccc(C)cc2)S(=O)(=O)c2c(C)[nH]c(=O)[nH]c2=O)cc1 | inactive | -18.6% | –
53 | CCC(C(=O)NC1CCCCC1)n1c2ccccc2c2nc(=O)cc(C)n21 (stereo not given) | inactive | 1.33% | –
54 | CCC(Sc1nc2ccccc2c(=O)[nH]1)C(=O)O (stereo not given) | inactive | -2.97% | –
55 | COCCn1c(SCC(=O)NNC(=O)c2ccccc2)nc2ccccc2c1=O | inactive | 22% | –
56 | CC1=C(C)CC(C(=O)NNC(=O)c2csc(C)c2C)C(C(=O)O)C1 (stereo not given) | inactive | -1.11% | –
57 | O=C(COC(=O)c1cc2ccccc2o1)NCc1ccco1 | 0.206 µM (active) | -22.2% | –
58 | CCS(=O)(=O)N1CCN(S(=O)(=O)c2ccc3ccccc3c2)CC1 | inactive | 16.6% | –
59 | O=C(Nc1cccc(O)c1)C(=O)Nc1ccccn1 | inactive | 0.58% | –
60 | CC(=O)C1=C(O)C(=O)N(CCN2CCOCC2)C1c1ccccc1 (stereo not given) | 20.6 µM (active) | 1.7% | –
61 | O=C(CN1C(=O)NC2(CCCCC2)C1=O)Nc1cccc(S(=O)(=O)N2CCOCC2)c1 | inactive | -0.223% | –
62 | O=C1C(=O)N(CCN2CCOCC2)C(c2ccccn2)/C1=C(/O)c1ccc(Cl)cc1 (stereo not given) | inactive | 8.56% | –
